# Laboratory results taken from PubChem BioAssay (Tox21).
# Values joined by “and” are separate entries in the source; they are usually repeats but may differ in a detail not shown here. Equal values may be shown once. Inconclusive results are not listed. Entries that show only a call come without a potency. Active and inactive are the calls of the source. Calls come from the whole dose curve; as a rule, active = well fitted inhibition curve with a large enough effect in the repeat runs; inconclusive = weak or mixed curves, or effect the other way; inactive = no such curve, though single readings can be large or run the other way.
# Biological target: Nuclear receptor ROR-gamma (Homo sapiens) (UniProt P51449)
# Assay: qHTS assay to identify small molecule antagonists of the retinoid-related orphan receptor gamma (ROR-gamma) signaling pathway (AID 1159521; note: nearly all actives have a fitted effect of over 50% in size)
# Conditions: Tet-on RORgamma CHO cells, RORE-luciferase, 16 h; series mostly up to 92.4 µM
# Excerpt: U.S. Tox21 Program National Center for Advancing Translational Sciences [NCATS] NIH Chemical Genomics Center [NCGC] U.S. Environmental Protection Agency [EPA] National Institutes of Environmental Health Sciences [NIEHS] National Toxicology Program [NTP] U.S. Food and Drug Administration [FDA] Tox21 Assay Overview: Nuclear steroid hormone receptors are involved in many biological processes including inflammatory responses, cell proliferation, and apoptosis. Environmental factors or compounds disrupting these nuclear receptor pathways and gene expression may promote susceptibility to immunotoxicants and autoimmune diseases. One important group of these expression factors are the retinoid-related orphan receptors. To assess compounds that may interfere with the retinoid-related orphan receptor gamma (ROR-gamma) transcription factor, a cell-based luciferase assay was used. The CHO cell-based assay utilizes a TET-inducible ROR expression factor and ROR response element-LUC reporter gene. Reporter gene activity was induced using Doxycycline Hyclate and measured after 16 hr incubation. Tet-on ROR gamma CHO cells were used to screen against the Tox21 10K compound library for ROR gamma antagonists by quantification of decreased reporter gene activity in terms of decreased luminescence.
# Tox21 Assay Protocol Summary: Tet-on ROR gamma CHO cells were dispensed at 1,000 cells in 4 uL of culture medium per well into white wall/solid bottom 1536-well plates using a Multidrop Combi (Thermo Scientific, Waltham, MA) dispenser. Following incubation at 37 C and 5% CO2 for 4 hr, 23 nL of compounds dissolved in DMSO, positive controls or DMSO only were transferred by a Pintool station (Kalypsys, San Diego, CA) and after 2 hr incubation at 37 C, one ul of 1 uM (final concentration) of Doxycycline Hyclate was added to all the wells by using a Flying Reagent Dispenser (FRD) (Aurora Discovery, San Diego, CA). After 16 hr incubation at 37 C and 5% CO2, 5 uL of ONE-Glo reagent (Promega Corporation, Madison, WI) was added to each assay plate using FRD. After 30 min incubation at room temperature, luminescence was quantified on a ViewLux plate reader (Perkin Elmer, Waltham, MA).
# Potency is the fitted concentration of half-maximal effect.
row,SMILES,Potency
1,CCCCCCCC[N+](C)(CCCCCCCC)CCCCCCCC,4.32 µM (active) and 2.17 µM (active) and 6.11 µM (active)
2,CC(C)(c1ccc(OCC2CO2)cc1)c1ccc(OCC2CO2)cc1 (stereo not given),inactive
3,CNC(=O)CSP(=S)(OC)OC,inactive
4,ClCC(Cl)CCl,inactive
5,CCOP(=S)(OCC)SCn1c(=O)oc2cc(Cl)ccc21,32.9 µM (active)
6,C[N+](C)(C)CC(=O)[O-],inactive
7,C[C@]12CCC(=O)C=C1CC[C@@H]1[C@@H]2CC[C@@]2(C)[C@H]1CC[C@]2(C)O,15.5 µM (active) and 26.6 µM (active)
8,CC[n+]1c(-c2ccccc2)c2cc(N)ccc2c2ccc(N)cc21,inactive
9,CCOP(=S)(OCC)OP(=S)(OCC)OCC,inactive
10,CC(C)(O)C(=O)Nc1ccc([N+](=O)[O-])c(C(F)(F)F)c1,19.7 µM (active)
11,Cc1cc(Cl)ccc1N=CN(C)C,inactive
12,CC1=C(C(=O)Nc2ccccc2)SCCO1,inactive
13,CC(C)(O)C#N,inactive
14,CCCCOC(=O)COC(=O)c1ccccc1C(=O)OCCCC,inactive
15,O=[N+]([O-])/N=C1\NCCN1Cc1ccc(Cl)nc1,inactive
16,Clc1cccc(Cl)c1,30.4 µM (active)
17,CC1(C)Cc2cccc(O)c2O1,inactive
18,CC(C)=CC1C(C(=O)OCc2cccc(Oc3ccccc3)c2)C1(C)C (stereo not given),inactive
19,CC(C)(c1ccccc1)c1ccc(O)c(C(C)(C)c2ccccc2)c1,19.2 µM (active) and 27.3 µM (active)
20,CC(C)(c1ccccc1)c1ccc(O)cc1,60.6 µM (active)

row,SMILES,Potency
1,CCCCSP(=O)(SCCCC)SCCCC,inactive
2,ClC(Cl)(Cl)Br,inactive
3,O=C(O)c1nn(Cc2ccc(Cl)cc2Cl)c2ccccc12,inactive
4,N#CCCCCC#N,inactive
5,OC(c1ccc(Cl)cc1)(c1cncnc1)c1ccccc1Cl (stereo not given),4.4 µM (active) and 54.5 µM (active)
6,N#Cc1cccnc1,inactive
7,CC(C)(C#N)N=NC(C)(C)C#N,inactive
8,CC(C)CON=O,inactive
9,CCCCOCCOC(C)=O,inactive
10,NC(=O)CN1CCCC1=O,inactive
11,COC(=O)Nc1nc2ccccc2[nH]1,inactive
12,COP(=S)(OC)Oc1ccc(Sc2ccc(OP(=S)(OC)OC)cc2)cc1,inactive
13,CN(C)P(=O)(N(C)C)N(C)C,inactive
14,O=NN1CCOCC1,inactive
15,Cc1ccc([N+](=O)[O-])cc1,inactive
16,COP(=S)(OC)SCn1nnc2ccccc2c1=O,inactive
17,CCCCCCCCCCCCCl,inactive
18,CCNCC,inactive
19,CC(C)COC(=O)c1ccccc1C(=O)OCC(C)C,inactive
20,Oc1ccc(Cl)cc1Cl,inactive
